The values below come from PubChem BioAssay AID2685 (National Center for Advancing Translational Sciences (NCATS), 2010).

In all, about 320,000 compounds went through this assay and about 2,100 (0.66%) were called active. Inconclusive results (about 53%) are left out. The sample holds actives, similar compounds and a random draw of the others, so the mix is not that of the screen. Calls follow the shape of the dose curve; as a rule, active = well fitted inhibition curve with a large enough effect in the signal ratio, with a control signal flat (not every such curve was filed as active); inconclusive = small, poorly fitted or top-dose-only effect, or effect the other way, or a change in a side signal; inactive = flat fitted curve, though single readings scatter; the % refers to the signal ratio.
Potency is read from the fitted curve at half-maximal effect.

The nature of the assay: qHTS Assay for Lipid Storage Modulators in Drosophila S3 Cells.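 As to cell number change: cells counted by Cell Tracker Red CMTPX staining in the red channel.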 As to lipid storage change, negative = inhibition: % is scaled to controls: 0 for no effect and ±100 for the full control effect. Conditions: BODIPY lipid droplet fluorescence, 18-24 h, cells fed with added oleic acid; cell number change: measured here: cell count max response; series mostly up to 46.1 µM; lipid storage change, negative = inhibition: at the top concentration. Put shortly:
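Laser-scanning cytometry quantifies lipid droplet accumulation (500–530 nm total intensity; droplet/cell object ratio) in oleic acid-fed (400 uM added) Drosophila S3 cells treated with a concentration series. 20 uM Triacsin C defined 100% inhibition.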
In the case of `Cc1cccc(OCC(=O)N=Nc2c(O)[nH]c3ccc([N+](=O)[O-])cc23)c1`, the “lipid storage change, negative = inhibition” value is -6.55% (inactive) and the cell number change was -0.974%.
With `COC(=O)c1ccc(-c2ccc(/C=N/N3C(=O)C4C5C=CC(CC5)C4C3=O)o2)cc1` (stereo unspecified), the “lipid storage change, negative = inhibition” value is -0.618% (inactive) and the cell number change is 10.1%.
For the compound `Cn1c(SCC(=O)NCc2ccco2)nnc1-c1ccc(S(=O)(=O)N2CCOCC2)cc1`, the Potency is 5.8 µM (active) and the cell number change was -9.46%.
Regarding `COc1ccccc1OCC(=O)Nc1ccccc1C(=O)N1CCCCC1`, the “lipid storage change, negative = inhibition” value was -14.5% (inactive).
For `O=C(CSc1cn[nH]n1)Nc1ccccc1F`, the cell number change is 16.5% and the lipid storage change, negative = inhibition is -23.4% [at 0.0737 µM] (inactive).
For `O=C(Cc1cccs1)Nc1ccccc1F`, the “lipid storage change, negative = inhibition” value is 14% (inactive) and the cell number change worked out at 10.1%.
For `O=C1/C(=C/c2cccs2)COc2ccccc21`, in that order: -5.09% (inactive) and -6.21%.
Regarding `CN1CCN(NC(=O)Nc2ccc(F)cc2)CC1`, the outcome was inactive and the cell number change amounted to 17.8%.
On to `O=C(CCSc1ccccc1)Nc1ccccc1Br`, for which the “lipid storage change, negative = inhibition” value is -12.8% (inactive) and the cell number change was 3.05%.
For `O=Cc1c(N2CCN(c3ccccc3)CC2)nc2ccccn2c1=O`, in that order: 4.25% (inactive) and 2.17%.
For `CC1CCN(C(=O)CCNS(=O)(=O)c2ccccc2)CC1`, in that order: -3.73% (inactive) and 9.54%.
With `CCNC(=S)Nc1cccc([N+](=O)[O-])c1`, the “lipid storage change, negative = inhibition” value was 13.2% (inactive) and the cell number change was determined as 16.5%.
Take `CCc1c(C)sc(NC(=O)c2cc(C(C)C)on2)c1C#N`: the “lipid storage change, negative = inhibition” value was 4.2% (inactive) and the cell number change amounted to 4.86%.
Regarding `O=C1COc2ccc(C(=O)CSc3ccccc3C(=O)O)cc2N1`, the “lipid storage change, negative = inhibition” value was 13.1% (inactive) and the cell number change came out at 8.27%.
Regarding `O=C(O)CCC(=O)Nc1ccc(/C=C/C(=O)C2CC2)cc1`, the “lipid storage change, negative = inhibition” value was 4.47% (inactive) and the cell number change was 0.554%.
As to `Cc1cc(=O)n2nc(N3CCC(C(=O)N4CCN(c5ccccc5)CC4)CC3)sc2n1`, the “lipid storage change, negative = inhibition” value is -24.2% (inactive).
With `O=C(c1ccc(CS(=O)Cc2ccccc2Cl)o1)N1CCN(c2ccccn2)CC1` (stereo unspecified), the compound was classed as inactive.
As for `Nn1c(SCC(=O)NC2CCCCC2)nnc1-c1ccc(Cl)cc1`, the “lipid storage change, negative = inhibition” value was -4.17% (inactive) and the cell number change was determined as 17.9%.
As for `Cc1ccc(-c2nnnn2C2C/C(=N\NC(N)=S)C3OCC2O3)cc1` (stereo unspecified), the “lipid storage change, negative = inhibition” value was -15.2% (inactive) and the cell number change was -15.7%.
`CCC1(CC)Cc2ccccc2C(C2=C(O)CC(C)(C)CC2=O)=N1`: the “lipid storage change, negative = inhibition” value was -4.5% (inactive) and the cell number change is 0.769%.
For `Cc1nc(Cc2ccc(OC(C)C)cc2)[nH]c(=O)c1CC(=O)O`, the “lipid storage change, negative = inhibition” value was 17.8% (inactive) and the cell number change turned out to be 12.4%.
Take `O=C(COC(=O)CC1CCCC1)Nc1ccc(Cl)cn1`: the compound was called inactive and the cell number change came to 2.11%.
For `CC1=CN2C(=N)/C(=C/c3ccc([N+](=O)[O-])o3)C(=O)N=C2S1`, the Potency is 14.6 µM (active) and the cell number change was -16.4%.
Turning to `COC(=O)c1ccc(-c2noc(CN3C[C@H]4CC[C@H]3C4)n2)cc1`, the “lipid storage change, negative = inhibition” value is 10.7% (inactive) and the cell number change is -0.0392%.
`CCOc1ccc(C2C(C(=O)c3cccs3)=C(O)C(=O)N2CCN2CCOCC2)cc1` (stereo unspecified): the “lipid storage change, negative = inhibition” value was -0.573% (inactive) and the cell number change was 7.61%.
For the compound `COC(=O)C1=C(C)N(C(C)C)C(=O)C1(NC(=O)C1CCCCC1)C(F)(F)F` (stereo unspecified), the Potency was 25.9 µM (active) and the cell number change was 24.5%.
For the compound `COC(=O)c1ccc(OC(=O)c2ccccn2)cc1`, the “lipid storage change, negative = inhibition” value is -5.28% (inactive) and the cell number change is 10.3%.
